In PubChem BioAssay AID743325 (National Center for Advancing Translational Sciences (NCATS), 2014) one finds Potency and activity change, negative = inhibition data, which are given here for 40 compounds.

The source made the active and inactive calls. Calls come from the whole dose curve. Numbered stars: 1 amine (or outer) side, 2 acyl side, 3 side chain; on linkers, the order of the positions; unused ones are H or OH. Bridge positions count the residues as written; N and C are the ends. Square brackets hold non-standard residues; d marks the D form. Peptide text beside a SMILES is read from it. I, II: the chains in the order shown. Actinocin(9to1) = Cc1c2oc3c(C)ccc(C(=O)[*:1])c3nc-2c(C(=O)[*:2])c(N)c1=O; NMeV = CN[CH](C(=O)O)C(C)C; Orn = NCCC[C@H](N)C(=O)O; Sar = CNCC(=O)O

The experiment is described as follows: qHTS profiling of Chloroquine Analogs as inhibitors of Plasmodium falciparum (3D7) proliferation. The settings on record: activity change, negative = inhibition: at 28.7 µM (top of the series) unless noted. The text has this: Plasmodium falciparum is a virulent malarial parasite that kills 1-2 million people worldwide each year. Transmitted by mosquitoes, the sporozoite form of the parasite enters the blood stream to infect hepatocytes, where they become merozoites that infect red blood cells (erythrocytes). Within erythrocytes, merozoites begin a […] cycle of growth and division, after which the parasite is released to infect new red blood cells. Gametocytes, which form within erythrocytes as well, circulate in the bloodstream and are ingested by the mosquito, thereby completing the life cycle. To profile malarial isolates for differential chemical responses and to identify inhibitors of malarial growth, an assay that measures P. falciparum growth and replication within erythrocytes was employed. This assay uses a DNA binding fluorescent dye (SYBR Green) to detect parasite DNA following cell lysis. Because mature erythrocytes lack DNA, only Plasmodium-derived DNA is detected.
The SYBR Green viability assay was adapted from a method described previously (Plouffe et al., 2008). For screening 3 ul culture medium was dispensed into 1536 well black clear bottom plates (Aurora Biotechnologies) using a Multidrop Combi (Thermo Fisher Scientific Inc.), 23 nL compounds in DMSO were added by a pin tool (Kalypsys), and 5 ul of erythrocytes infected with P. falciparum (0.3% parasitemia, 2.5% hematocrit final concentration) were added. The plates were incubated at 37 C in a humidified incubator in 5% CO2 for 72 h, and 2 ul lysis buffer (20 mM Tris HCl, 10 mM EDTA, 0.16% saponin, 1.6% triton X, 10X SYBR Green I supplied as 10,000X […] by Invitrogen) was added to each well. The plates were mixed for 25 sec with gentle shaking and incubated overnight at room temperature in the dark. The following morning, fluorescence intensity at 485(14) nm excitation and 535(25) nm emission wavelengths was measured on an EnVision (Perkin Elmer) plate reader. Plate reads were normalized relative to the control inhibitor (0.29 uM artemisinin) and vehicle (DMSO) wells present on each plate and then corrected by an algorithm using vehicle-only control plates at the beginning and end of the compound plate stack.
For orientation: In qHTS, concentration-response curves come from the screen itself.
Take `COc1cc(NC(C)CCCN)c2ncccc2c1` (stereo not given): the Potency was 902 nM (active).
Same read-out and setting: the result for `CC(C)N=C(N)N=C(N)Nc1ccc(Cl)cc1` reads 26.6 nM (active).
`Cc1cccc(C)c1OCC(N)C(C)C` (stereo not given): the activity change, negative = inhibition is -97.7%.
The same measure, in the same setting: the result for `CC(C)C[C@@H]1NC(=O)[C@H](CCCN)NC(=O)[C@H](C(C)C)NC(=O)[C@@H]2CCCN2C(=O)[C@@H](Cc2ccccc2)NC(=O)[C@H](CC(C)C)NC(=O)[C@H](CCCN)NC(=O)[C@H](C(C)C)NC(=O)[C@@H]2CCCN2C(=O)[C@@H](Cc2ccccc2)NC1=O` (cyclo(V[Orn]L[dF]PV[Orn]L[dF]P)) reads -102%.
Take `CCN(CC)CCOc1ccc2c(=O)c3ccc(Cl)cc3n(CCN(CC)CC)c2c1`: the activity change, negative = inhibition was -101%.
Consider `Cc1cccc(C)c1NC(=O)C(C)N` (stereo not given), for which the Potency entry was “inactive”.
As to `COc1ncnc(NS(=O)(=O)c2ccc(N)cc2)c1OC`, the Potency is 1500 nM (active).
For the compound `O=CN(O)CCCP(=O)(O)O`, the Potency is 530 nM (active).
Same read-out and setting: the result for `C/C(=C\c1csc(C)n1)[C@@H]1C[C@@H]2O[C@]2(C)CCC[C@H](C)[C@H](O)[C@@H](C)C(=O)C(C)(C)[C@@H](O)CC(=O)O1` reads “inactive”; that for `CCCCCCCCCCOc1cc2c(=O)c(C(=O)OCC)c[nH]c2cc1OCC`, “inactive”; that for `Cn1cncc1[C@@](N)(c1ccc(Cl)cc1)c1ccc2c(c1)c(-c1cccc(Cl)c1)cc(=O)n2C`, 1680 nM (active).
In the case of `CO[C@H]1O[C@@H]2O[C@@]3(C)CC[C@@H]4[C@@H](C)CC[C@@H]([C@H]1C)[C@@]24OO3`, the Potency result was “inactive”.
Turning to `COCC(=O)O[C@]1(CCN(C)CCCc2nc3ccccc3[nH]2)CCc2cc(F)ccc2[C@@H]1C(C)C`, the activity change, negative = inhibition is -102%.
For the compound `C[N+]1(C)CCC(=C(c2ccccc2)c2ccccc2)CC1`, the activity change, negative = inhibition is -94.2% [at 14.2 µM].
For `NC(=NCc1ccccc1)NC(=O)c1nc(Cl)c(N)nc1N`, the activity change, negative = inhibition is -99.4%.
On to `C=Cc1c(C)c2cc3nc(cc4[nH]c(cc5nc(cc1[nH]2)C(C)=C5CCC(=O)OC)c(CCC(=O)O)c4C)[C@@]1(C)C3=CC=C(C(=O)OC)[C@H]1C(=O)OC`, for which the Potency entry is “inactive”.
As to `CN1C[C@H](C(=O)N[C@]2(C)O[C@@]3(O)[C@@H]4CCCN4C(=O)[C@H](Cc4ccccc4)N3C2=O)C[C@@H]2c3cccc4[nH]cc(c34)C[C@H]21`, the Potency is 530 nM (active).
The same measure, in the same setting: the result for `COc1cc2c(cc1C(F)(F)F)N(C(=O)Nc1cc(F)cc(-c3cccnc3)c1)CC2` reads 3760 nM (active).
For the compound `C#C[C@]1(O)CC[C@@H]2[C@H]3CCC4=CC(=O)CC[C@H]4[C@H]3C(=C)C[C@@]21CC`, the Potency entry is “inactive”.
Same read-out and setting: then `CCN(CC)CCOCCOC(=O)C(CC)(CC)c1ccccc1`, with “inactive”.
Turning to `CCN(CC)CCCC(C)Nc1ccnc2cc(Cl)ccc12` (stereo not given), the activity change, negative = inhibition is -99%.
Same read-out and setting: then `CNC(=O)c1cc(Oc2ccc(NC(=O)Nc3ccc(Cl)c(C(F)(F)F)c3)cc2)ccn1`, with -100%.
Regarding `CSc1cccc(NC(=O)CC[C@H]2O[C@@H]3O[C@]4(C)CC[C@H]5[C@H](C)CC[C@@H]([C@@H]2C)[C@@]35OO4)c1`, the Potency was 21.1 nM (active).
As to `C[C@@H]1[C@@H](CC(C[C@H]2O[C@@H]3O[C@]4(C)CC[C@@H]5[C@H](C)CC[C@@H]([C@H]2C)[C@@]35OO4)C(=O)NCc2ccc(F)cc2)O[C@@H]2O[C@]3(C)CC[C@H]4[C@H](C)CC[C@@H]1[C@@]24OO3` (stereo not given in full), the activity change, negative = inhibition is -101%.
Take `C[C@H]1c2cccc(O)c2C(O)=C2C(=O)[C@]3(O)C(O)=C(C(N)=O)C(=O)[C@@H](N(C)C)[C@@H]3[C@@H](O)[C@@H]21`: the Potency is 8410 nM (active).
On to `COc1ccc(CCN(C)CCCC(C#N)(c2ccc(OC)c(OC)c2)C(C)C)cc1OC` (stereo not given), for which the Potency result was “inactive”.
Turning to `C[C@@H]1CC[C@H]2[C@@H](C)C(=O)O[C@@H]3OC4(C)CC[C@@H]1C32OO4` (stereo not given in full), the activity change, negative = inhibition is -99.4% [at 57.5 µM].
For the compound `O=C(Nc1ccc(Cl)cc1)Nc1ccc(Cl)c(Cl)c1`, the activity change, negative = inhibition was -102%.
Same read-out and setting: then `C=C[C@@H]1CN2CC[C@@H]1C[C@H]2[C@H](O)c1ccnc2ccc(OC)cc12`, with -98.6%; and `C=C[C@@H]1CN2CCC1C[C@@H]2C(O)c1ccnc2ccc(OC)cc12` (stereo not given in full), with -97.6%.
With `CN(C)CC/C=C1\c2ccccc2COc2ccccc21`, the Potency was 2020 nM (active).
Regarding `CC(CNC1CCCCC1)OC(=O)c1ccccc1` (stereo not given), the Potency entry was “inactive”.
Take `CCCC(=O)O[C@]1(C(=O)CCl)[C@H](C)C[C@@H]2[C@H]3CCC4=CC(=O)C=C[C@]4(C)[C@@]3(F)C(=O)C[C@@]21C`: the activity change, negative = inhibition was -101%.
For `Cc1c2oc3c(C)ccc(C(=O)NC4C(=O)NC(C(C)C)C(=O)N5CCCC5C(=O)N(C)CC(=O)N(C)C(C(C)C)C(=O)OC4C)c3nc-2c(C(=O)NC2C(=O)NC(C(C)C)C(=O)N3CCCC3C(=O)N(C)CC(=O)N(C)C(C(C)C)C(=O)OC2C)c(N)c1=O` (stereo not given) (I: TVP[Sar][NMeV] / II: TVP[Sar][NMeV]; ester I:1-I:C, II:1-II:C; linker I:N-II:N via Actinocin(9to1); configuration not given here), the Potency is 2.1 nM (active).
`CC(=O)N(O)CCCP(=O)(O)O`: the Potency was 266 nM (active).
On to `COc1cc2c(Nc3ccc(NC(=O)c4ccccc4)cc3)ncnc2cc1OCCCN1CCOCC1`, for which the activity change, negative = inhibition is -100%.
Take `C[C@H]1[C@@H](OC(=O)CCC(=O)O)O[C@@H]2OC3(C)CC[C@H]4[C@H](C)CC[C@@H]1[C@@]24OO3`: the activity change, negative = inhibition was -101%.
Take `CN(C)CCOC(c1ccccc1)c1ccccc1`: the Potency result is “inactive”.
With `CC[C@H]1OC(=O)[C@H](C)[C@@H](O[C@H]2C[C@@](C)(OC)[C@@H](O)[C@H](C)O2)[C@H](C)[C@@H](O[C@@H]2O[C@H](C)C[C@H](N(C)C)[C@@H]2O)[C@](C)(O)C[C@@H](C)CN(C)[C@H](C)[C@@H](O)[C@]1(C)O`, the Potency was 9430 nM (active).
Same read-out and setting: the result for `C=CC(C)=C[C@@]1(C)SC(=O)C(C)=C1O` reads “inactive”.
